# ALDH1A1 inh = ALDH1A1 (human) enzyme inhibition; P00352; Potency, µM (top dose mostly 75.3 µM), inactives show at the highest dose activity, negative = inhibition, actives largely listed as inhibitors; Purified ALDH1A1, NADH fluorescence, propionaldehyde substrate; 7.3% of 220,000 active; AID 1030;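 further: potency means the concentration at half of the fitted maximal effect; plate controls were no enzyme wells and a reference inhibitor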
# Target sequence (P00352 whole entry, looked up): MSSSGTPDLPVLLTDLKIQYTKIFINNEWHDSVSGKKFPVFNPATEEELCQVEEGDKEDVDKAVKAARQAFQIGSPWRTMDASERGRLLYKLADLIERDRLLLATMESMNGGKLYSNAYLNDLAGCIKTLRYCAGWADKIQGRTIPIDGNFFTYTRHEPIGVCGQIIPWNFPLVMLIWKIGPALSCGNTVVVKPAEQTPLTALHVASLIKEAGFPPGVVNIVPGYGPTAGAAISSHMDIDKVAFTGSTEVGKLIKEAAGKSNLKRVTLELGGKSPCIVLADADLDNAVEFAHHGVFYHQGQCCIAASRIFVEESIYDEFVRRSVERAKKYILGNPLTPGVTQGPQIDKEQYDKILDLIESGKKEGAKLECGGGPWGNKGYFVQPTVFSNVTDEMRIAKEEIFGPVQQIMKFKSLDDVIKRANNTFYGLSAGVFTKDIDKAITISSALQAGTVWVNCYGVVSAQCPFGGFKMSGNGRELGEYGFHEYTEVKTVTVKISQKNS
# HTT ATP protect = cytoprotection in Huntington HTT-Q103 PC12 cell model; PC12 HTT-Q103 induced, cytoprotection, ATP luminescence, 40 h; Potency, µM (series often up to 56.4 µM), for the others: cytoprotection (ATP increase), hits mostly activators; 0.14% of 230,000 active; AID 1471; active means well fitted curve in the direction sought with a large enough effect; inconclusive means small, poorly fitted or top-dose-only effect, or another doubt; inactive means no such curve, though single readings can be large; an effect the other way counts as inactive or inconclusive; further: potency means the concentration at half of the fitted maximal effect; % of control where 0% means no effect; nearly all actives have a fitted effect of over 45% in size
#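 Rat PC12, Q103 Htt exon1-GFP fusion, ecdysone promoter; tebufenozide inducer 100 nM final; compound titration; qHTS, 1500 cells/well; ATPlite luminescent read.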
# GoLoco inh red = RGS12 GoLoco-Gai1 interaction inhibition. P63096. Gai1:RGS12 GoLoco peptide FP, rhodamine, 10 min. Potency, µM (top dose mostly 61.6 µM), for the others: at the highest dose activity, negative = inhibition, hits mostly inhibitors. 0.44% of 230,000 active; active means well fitted inhibition curve with a large enough effect, not every such curve was filed as active; inactive means no such curve, though single readings can be large or run the other way; further: potency means the concentration at half of the fitted maximal effect; on the % scale 0 is the no-effect control and ±100 the full control effect; nearly all actives have a fitted effect of over 30% in size
# PNC assembly inh = inhibitors of perinucleolar compartment assembly. PC3M PTB-GFP, PNC prevalence imaging, 16 h; stronger effect = lower value. activity change (PNC), negative = inhibition, % at 10 µM. 3.1% of 140,000 active;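 active means readout at or below -70, meaning at least 70% loss of cells showing the perinucleolar compartment, a nuclear body marking cancer cells; inconclusive means readout between -30 and a set limit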;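 further: plate controls were DMSO wells for no effect and camptothecin positive control wells for full effect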
#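 PC3M cells stably expressing PTB-GFP, 750–1000 cells/well, treated 16 h at 37 °C with compound (23 nl of library stock), in duplicate. After paraformaldehyde fixation and Hoechst stain, imaged at 20x; PNC prevalence scored by image analysis.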
# HTT aggregate = inhibitors of mutant huntingtin aggregate formation in PC12 cells | PC12 HttQ103-GFP aggregates, Acumen cytometry, 40 h | Potency, µM (doses to about 46.1 µM), inactives show top-dose activity change, negative = inhibition, actives largely listed as inhibitors | 1.1% of 220,000 active | AID 1688; active means well fitted curve in the direction sought with a large enough effect; inconclusive means small, poorly fitted or top-dose-only effect, or another doubt; inactive means no such curve, though single readings can be large; an effect the other way counts as inactive or inconclusive; further: potency means the concentration at half of the fitted maximal effect; on the % scale 0 is the no-effect control and ±100 the full control effect; nearly all actives have a fitted effect of over 60% in size
#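 Huntingtin Q103 exon 1–GFP aggregates in induced PC12 cells (100 nM tebufenozide) were quantified by cytometry from lysates, with compounds dosed in titration.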
# HPGD block = HPGD (human) dehydrogenase inhibition; P15428; purified HPGD, NADH fluorescence kinetic, PGE2 substrate; Potency, µM, inactives show at the top dose activity change, negative = inhibition, most hits filed as inhibitors; 4.3% of 150,000 active; AID 894; further: potency means the concentration at half of the fitted maximal effect; on the % scale 0 is the no-effect control and ±100 the full control effect
# Target sequence (P15428 whole entry, looked up): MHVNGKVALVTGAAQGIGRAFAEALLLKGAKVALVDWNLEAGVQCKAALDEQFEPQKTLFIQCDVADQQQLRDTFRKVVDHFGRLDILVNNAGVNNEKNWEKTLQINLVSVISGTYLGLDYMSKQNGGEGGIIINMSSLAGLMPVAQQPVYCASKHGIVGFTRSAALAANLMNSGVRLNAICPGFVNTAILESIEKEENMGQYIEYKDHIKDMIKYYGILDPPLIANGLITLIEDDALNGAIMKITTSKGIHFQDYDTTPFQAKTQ
#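 NADH formation kinetics: reaction with 30 uM PGE2 and 1 mM NAD+ (final), 20 nM enzyme, Tris-HCl pH 8 with Tween 20, after 15 min compound preincubation at room temperature. Fluorescence change, last versus first of five reads.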
# Active calls of the source: *; ? = inconclusive; nt = not tested or not shown; ! = a repeat was not active; [ ] = dose if it differs, or a comment. The list is not random: actives were taken first. Their share in the collection is about 11%. Unless noted, the call rests on the fitted dose curve; in most records, active means well fitted inhibition curve with a large enough effect (not every such curve was filed as active); inconclusive means small, poorly fitted or top-dose-only effect, or another doubt; inactive means no such curve, though single readings can be large or run the other way.
SMILES,ALDH1A1 inh,HTT ATP protect,GoLoco inh red,PNC assembly inh,HTT aggregate,HPGD block
CCC1C(=O)N=C(SCC(=O)Nc2ccc(C(=O)OC)cc2)NC1=O (configuration not stated),3%,-6%,-15%,29,7%,14µM*
CC(=O)N1C2(C=CC1(C)C(=O)NCCN1CCOCC1)CCCCC2 (configuration not stated),-12%,-35%,3%,nt,nt,-9%
Cc1ccc(S(=O)(=O)NC(C)(C)CSc2nnc(Nc3ccccc3)s2)cc1,20µM*,-35%,-5%,?,20%[9.22 µM],-10%
CCn1ncc(CN2CCN(Cc3cccc(OC)c3)C(CCO)C2)c1C (configuration not stated),11%,0%[10 µM],4%,nt,-6%[9.22 µM],nt
CC(C)(C)C(=O)Cn1ncc(Cl)c(Cl)c1=O,?,-182%,3%,nt,?,nt
CC1CCC(NC(=O)N(CCCl)N=O)CC1 (configuration not stated),13µM*,2%,5%,nt,-4%,-9%
COCCOC(=O)C1=C(N)Oc2c(oc(CO)cc2=O)C1c1c(F)cccc1Cl (configuration not stated),6%,-24%,13%,30,26%,2%
O=C(Nc1cc2c(oc1=O)CCCC2=O)c1cccc(Cl)c1,?,15%,7%,-106*,15%,-13%
CCOc1nc(NCc2ccco2)nc(Nc2ccc(OC)cc2)n1,20µM*,-30%[10 µM],-17%,?,-29%,-13%
COc1ccc(NC(=O)C(=O)N2N=C3CCCCC3C2(O)C(F)(F)F)cc1 (configuration not stated),2.8µM*,14%[10 µM],2%,nt,5%[9.22 µM],nt
O=C(NCc1ccco1)c1cc(NS(=O)(=O)c2cccc([N+](=O)[O-])c2)ccc1O,11µM*,-20%,8%,nt,-23%,nt
Cc1noc(C)c1C(=O)N1CCC2(CC1)CN(C(=O)Nc1cccc(F)c1)C2,5%,-2%,3%,nt,nt,-13%
CCNC1=C(Cl)C(=O)c2ccccc2C1=O,?,-25%,21%,25,13µM*,-20%
O=C(Cn1cnc2c(nnn2Cc2ccc(Cl)cc2)c1=O)N1CCCc2ccccc21,22µM*,-2%[10 µM],6%,-16,5%,-15%
CCOC(=O)c1c(NC(=O)C2c3ccccc3Oc3ccccc32)sc(C(N)=O)c1C,-8%,-29%,5%,?,-14%,-10%
c1coc(CNc2nc3nonc3nc2NCc2ccco2)c1,-11%,-10%[10 µM],19%,3,11µM*,-27%
Cn1c(=O)c(NC2CCCCC2)c2c3c(cccc31)C(=O)c1ccccc1-2,-10%,-15%[10 µM],0.79µM*,nt,?,nt
CN=c1nc(-c2ccccc2)n(-c2ccccc2)s1,1.4µM*,-2%[1.9 µM],5µM*,nt,nt,-26%
CCCCn1c(N)c(N(CC)C(=O)c2cccc(OC)c2)c(=O)[nH]c1=O,14%,-8%,-1%,nt,-9%,nt
CCN(CC)c1ccc(N=Cc2ccccc2[N+](=O)[O-])cc1,2µM*,nt,8%,-99*,-15%,-12%
CC1(C)OC(=O)C(=CNc2ccccc2F)C(=O)O1,?,-1%,3%,?,16%,-7%
Cc1ccc(/C=C2/NC(=O)N(Cc3ccc(Br)cc3)C2=O)o1,13µM*,8%[10 µM],-10%,-25,21%,?
CC(=O)c1nn(-c2cccc(Br)c2)cc1C(=O)c1ccco1,13%,2%[10 µM],4%,-10,7%,-10%
NNC(=O)c1ccc(CSc2nc3ccccc3[nH]2)cc1,10µM*,-32%,1%,nt,19%,nt
Cn1c(C[C@@H](O)c2nc3ccccc3n2C)nc2ccccc21,13%[13.5 µM],-8%[10 µM],3%[14.2 µM],nt,nt,-16%
SMILES,ALDH1A1 inh,HTT ATP protect,GoLoco inh red,PNC assembly inh,HTT aggregate,HPGD block
N#Cc1cc([N+](=O)[O-])ccc1Oc1cccc(/C=N/NC(=O)c2cccc(Cl)c2)c1,-5%,-6%,15%,?,?,-11%
CCOc1cc(C(=O)N/N=C(\C)Cc2ccc(OC)cc2)cc(OCC)c1OCC,2%,-6%[10 µM],13%,-26,-16%,-10%
COC(=O)c1ccc2c(=O)n(CCCCCC(=O)O)c(=S)[nH]c2c1,14µM*,nt,-23%,?,?,?
N#C/C(=C/c1ccc(Br)o1)C(N)=S,nt,-22%[10 µM],9%,nt,1%[9.22 µM],nt
Cc1[nH]n(-c2ccc(Br)cc2)c(=O)c1C=Nc1ccc(S(=O)(=O)Nc2nccs2)cc1,-11%,1%[10 µM],9%,-27,-1%,14µM*
C/C(=N\NC(=O)c1cccc(S(=O)(=O)Nc2ccccc2Cl)c1)c1ccco1,?,11%[10 µM],-5%,10,-8%,?
CC(=O)OCCCNc1cc(Sc2nc3ccccc3s2)c2nonc2c1[N+](=O)[O-],11µM*,-31%[10 µM],-33%,16,2%,2.5µM*
CN1CCN(C2=Cc3ccccc3Sc3cc(F)c(Cl)cc32)CC1,5.6µM*,-4%[10 µM],-1%,-6,?,28µM*
CCCn1c(C)nc2c(NCCN(C)C)nc(C)nc21,1%,11%,11%,nt,nt,-19%
COc1ccc2c(C=O)cn(C)c2c1,2.2µM*,-10%[10 µM],17%,nt,-11%[9.22 µM],nt
CCN1C(=O)[C@H]2[C@H]3[C@H](O)[C@H](O)C/C(=N/O[C@@H](C)c4cn([C@H]5COC[C@H]5O)nn4)[C@@H]3CC[C@@H]2C1=O,4%[13.5 µM],-46%[10 µM],nt,nt,nt,nt
CNc1sc(C(=O)c2ccc(F)cc2)c(N)c1-c1nc2ccccc2s1,-7%,17%,-9%,4,4%[9.22 µM],?
COc1ccc(NC(=O)C2C(c3ccccc3)C2(Cl)Cl)cc1 (configuration not stated),1%,3%[10 µM],0%,nt,3%[9.22 µM],nt
Cc1cc(C)cc(OCc2nnc(SCC(=O)c3ccccc3)o2)c1,-11%,-19%[10 µM],11%,27,20%,28µM*
COc1cc2c3nnc(-c4ccc(F)cc4)c-3cn(Cc3ccccc3F)c2cc1OC,1%,-121%,47%,nt,7.1µM*,nt
Cc1ccc(S(=O)(=O)N=Nc2c(O)[nH]c3ccccc23)cc1C,?,-19%,1%,31,-5%,-10%
COc1cccc(S(=O)(=O)c2nc(C)c3c(n2)CCC3)c1,6.3µM*,-20%[1.9 µM],3%,nt,13%[9.22 µM],nt
O=C(NCc1ccccc1)c1cc(-c2ccncc2)nc2ccc(S(=O)(=O)N3CCOCC3)cc12,0.79µM*,nt,4%,13,12%,-22%
CCOC(=O)c1c(C)oc2c1c(CN1CCN(C(=O)OCC)CC1)c(O)c1ccccc12,1.6µM*,nt,-6%,49,24%,-15%
Cc1cc2cc(CCNC(=O)C3c4ccccc4Oc4ccccc43)c(=O)[nH]c2cc1C,9%,nt,0%,61,-24%,-8%
CC(=O)Nc1ccc(NC(=O)CCNS(=O)(=O)c2cccc3nsnc23)cc1,13µM*,-25%,6%,nt,0%,nt
NCCCCC(N)C(=O)NC(Cc1ccc(O)cc1)C(=O)NC(CCCCN)C(=O)O (configuration not stated),-8%,nt,9%,nt,nt,-19%
O=C(c1ccc(COc2ccccc2Cl)o1)N1CCN(c2ccccc2)CC1,?,-5%,5%,?,-3%,-17%
O=[N+]([O-])c1cc(CN2CCOCC2)c2cccnc2c1O,4%,nt,-25%,nt,1%,nt
Cc1ccc(Nc2nc(N)nc(CN3CCN(C(=O)c4ccco4)CC3)n2)cc1Cl,7.9µM*,-15%[0.074 µM],24%,-5,10%[9.22 µM],-25%
COc1ccccc1-n1nnnc1SCC(=O)Nc1ccccn1,0.63µM*,-16%,-12%,19,-9%,-15%
